Data reported in the antibiotic and cytotoxicity screens of Wong et al. (2023).
Among all 39,000 compounds or so, about 3,300 (8.5%) were called active. For the sample, actives were picked, then their nearest neighbours and some compounds at random.

The compounds below were run on HepG2 (assay: cytotoxicity call (relative viability < 0.9)). Settings: 10 µM.

Row | SMILES | cytotoxicity call
1 | Cc1ccc(S(=O)(=O)N(C)C[C@@H]2Oc3ncc(C#CCN(C)C)cc3C(=O)N([C@H](C)CO)C[C@@H]2C)cc1 | inactive
2 | C[C@H]1CCCCO[C@H](CN(C)Cc2ccccc2)[C@@H](C)CN([C@@H](C)CO)C(=O)c2cc(NS(=O)(=O)c3cccs3)ccc2O1 | inactive
3 | C[C@@H]1CN([C@@H](C)CO)S(=O)(=O)c2ccc(C#CC(C)(C)O)cc2O[C@H]1CN(C)C(=O)CN(C)C | inactive
4 | C[C@@H]1CN([C@H](C)CO)C(=O)c2cc(NC(=O)c3ccccc3)ccc2O[C@@H](C)CCCCO[C@H]1CN(C)C(=O)Nc1ccc(C(F)(F)F)cc1 | inactive
5 | C[C@@H]1CN([C@H](C)CO)C(=O)c2cc(NC(=O)CCCN(C)C)ccc2O[C@H]1CN(C)S(=O)(=O)c1ccc(Cl)cc1 | inactive
6 | O=C1c2cccc(O)c2C(=O)c2c(O)cccc21 | active
7 | C[C@H]1CN([C@@H](C)CO)C(=O)Cc2cc(NC(=O)CCC(F)(F)F)ccc2O[C@@H]1CN(C)S(C)(=O)=O | inactive
8 | C[C@@H]1CCCCO[C@@H](CN(C)S(=O)(=O)c2ccc(Cl)cc2)[C@@H](C)CN([C@H](C)CO)C(=O)c2cc(NC(=O)c3ccncc3)ccc2O1 | inactive
9 | C[C@H]1CN([C@@H](C)CO)C(=O)c2cc(C#CCc3ccccc3)cnc2O[C@H]1CN(C)C(=O)Cc1cccnc1 | inactive
10 | C[C@H](CO)N1C[C@H](C)[C@@H](CN(C)Cc2ccc(C(F)(F)F)cc2)Oc2ccc(NC(=O)Cc3cn(C)c4ccccc34)cc2CC1=O | inactive
11 | C[C@H](CO)N1C[C@H](C)[C@@H](CN(C)C(=O)Nc2ccc(F)cc2)OCCCC[C@H](C)Oc2ccc(NC(=O)NC3CCCCC3)cc2C1=O | inactive
12 | O=C(NN1CCCCC1)c1nn(-c2ccc(Cl)cc2Cl)c(-c2ccc(C#Cc3ccc(C(F)(F)F)cc3)s2)c1CNS(=O)(=O)N1CCCC1 | inactive
13 | C[C@@H]1CCCCO[C@H](CN(C)S(=O)(=O)c2ccccc2)[C@H](C)CN([C@@H](C)CO)C(=O)c2cc(NS(=O)(=O)c3cn(C)cn3)ccc2O1 | inactive
14 | COc1ccc(CN(C)C[C@@H]2OCCCC[C@@H](C)Oc3ccc(NC(=O)Cc4ccccc4)cc3C(=O)N([C@H](C)CO)C[C@H]2C)cc1 | inactive
15 | O=C(C[C@H]1CC[C@@H]2[C@H](COC[C@@H](O)CN2C(=O)c2ccncc2)O1)NC1CCC1 | inactive
16 | C[C@H]1CN([C@@H](C)CO)C(=O)c2cc(-c3ccncc3)cnc2O[C@@H]1CN(C)S(=O)(=O)c1ccc(F)cc1 | inactive
17 | C[C@@H]1CCCCO[C@@H](CN(C)Cc2ccc3c(c2)OCO3)[C@H](C)CN([C@H](C)CO)C(=O)c2cc(NC(=O)Nc3ccc(C(F)(F)F)cc3)ccc2O1 | active
18 | Cc1noc(C)c1NC(=O)Nc1ccc2c(c1)C(=O)N([C@H](C)CO)C[C@@H](C)[C@H](CN(C)Cc1ccc3c(c1)OCO3)OCCCC[C@H](C)O2 | inactive
19 | CC(=O)N1[C@H](Cn2cncn2)C[C@H]2CN(C(N)=O)CC[C@H]21 | inactive
20 | C[C@@H]1CN([C@H](C)CO)S(=O)(=O)c2ccc(C#CC3CCCC3)cc2O[C@@H]1CN(C)C(=O)Cc1ccncc1 | inactive

Row | SMILES | cytotoxicity call
21 | C[C@@H]1CN([C@H](C)CO)C(=O)Cc2cc(NS(C)(=O)=O)ccc2O[C@@H]1CN(C)S(=O)(=O)c1cn(C)cn1 | inactive
22 | CNC[C@@H]1OCCCC[C@@H](C)Oc2ccc(NC(=O)Nc3ccc(C(F)(F)F)cc3)cc2C(=O)N([C@H](C)CO)C[C@@H]1C | inactive
23 | C[C@H](CO)N1C[C@H](C)[C@@H](CN(C)C(=O)CN(C)C)Oc2cc(C#Cc3ccccc3)ccc2S1(=O)=O | active
24 | COc1cc2c(=O)c(-c3ccc4c(c3)OCO4)coc2c2c1OC(C)(C)C=C2 | active
25 | C[C@H](CO)N1C[C@H](C)[C@@H](CN(C)S(=O)(=O)c2ccc(F)cc2)OCCCC[C@H](C)Oc2ccc(NC(=O)C3CCCCC3)cc2C1=O | inactive
26 | Cc1ccc(S(=O)(=O)N[C@H]2CC[C@@H](CC(=O)NCc3ccc(Cl)c(Cl)c3)O[C@@H]2CO)cc1 | inactive
27 | Cc1ccc(S(=O)(=O)N(C)C[C@@H]2OCCCC[C@H](C)Oc3ccc(NC(=O)Nc4ccc(F)cc4)cc3C(=O)N([C@@H](C)CO)C[C@H]2C)cc1 | inactive
28 | CCOC(=O)CC1(C)NNC(=S)NN1 | inactive
29 | C[C@@H]1CN([C@@H](C)CO)C(=O)c2cc(NC(=O)NC3CCCCC3)ccc2O[C@@H]1CN(C)Cc1ccc(-c2ccccc2)cc1 | active
30 | c1ccc2c([C@@H]3CCCN3)cccc2c1 | inactive
31 | C[C@@H]1CN([C@@H](C)CO)C(=O)c2cc(C#Cc3ccc(F)cc3)cnc2O[C@@H]1CN(C)CC1CCOCC1 | inactive
32 | COc1cccc(S(=O)(=O)N2C[C@@H](O)COC[C@@H]3O[C@@H](CC(=O)N4CCN(C)CC4)CC[C@H]32)c1 | inactive
33 | COc1ccc(NC(=O)N(C)C[C@H]2Oc3ccc(NC(=O)CCCCCC(=O)Nc4ccccc4N)cc3CC(=O)N([C@@H](C)CO)C[C@@H]2C)cc1 | inactive
34 | O=C(C[C@@H]1CC[C@@H]2[C@H](COC[C@@H](O)CN2C(=O)C2CC2)O1)NCc1ccncc1 | inactive
35 | CCOC(=O)c1c(CN2CCN(c3ccccc3)CC2)n(-c2ccccc2)c2cc(Br)c(O)cc12 | inactive
36 | COc1cccc(NC(=O)N(C)C[C@@H]2Oc3ncc(C#Cc4ccncc4)cc3C(=O)N([C@H](C)CO)C[C@H]2C)c1 | active
37 | C[C@@H]1CN([C@@H](C)CO)C(=O)c2cccc(NC(=O)c3ccncc3)c2O[C@@H]1CN(C)Cc1ccncc1 | inactive
38 | C[C@@H]1CN([C@H](C)CO)C(=O)c2cccc(NS(=O)(=O)c3ccc(Cl)cc3)c2O[C@@H]1CN(C)Cc1ccc(C(=O)Nc2ccccc2N)cc1 | inactive
39 | CC(=O)Oc1ccc(O)cc1 | active
